Data published in PubChem BioAssay AID449749 (Broad Institute, 2010).
About 1,700 (81%) of roughly 2,100 compounds were called active. The set was probably picked from earlier hits. Some of the results follow. Measured potencies and affinities stand elsewhere. Results filed as inconclusive are left out. Values without a mark were called inactive. The rule behind the calls is not given here.

Biological target: Replicative DNA helicase DnaB (Mycobacterium tuberculosis (strain ATCC 25618 / H37Rv)) (UniProt P9WMR3)
Sequence (P9WMR3 whole entry, looked up): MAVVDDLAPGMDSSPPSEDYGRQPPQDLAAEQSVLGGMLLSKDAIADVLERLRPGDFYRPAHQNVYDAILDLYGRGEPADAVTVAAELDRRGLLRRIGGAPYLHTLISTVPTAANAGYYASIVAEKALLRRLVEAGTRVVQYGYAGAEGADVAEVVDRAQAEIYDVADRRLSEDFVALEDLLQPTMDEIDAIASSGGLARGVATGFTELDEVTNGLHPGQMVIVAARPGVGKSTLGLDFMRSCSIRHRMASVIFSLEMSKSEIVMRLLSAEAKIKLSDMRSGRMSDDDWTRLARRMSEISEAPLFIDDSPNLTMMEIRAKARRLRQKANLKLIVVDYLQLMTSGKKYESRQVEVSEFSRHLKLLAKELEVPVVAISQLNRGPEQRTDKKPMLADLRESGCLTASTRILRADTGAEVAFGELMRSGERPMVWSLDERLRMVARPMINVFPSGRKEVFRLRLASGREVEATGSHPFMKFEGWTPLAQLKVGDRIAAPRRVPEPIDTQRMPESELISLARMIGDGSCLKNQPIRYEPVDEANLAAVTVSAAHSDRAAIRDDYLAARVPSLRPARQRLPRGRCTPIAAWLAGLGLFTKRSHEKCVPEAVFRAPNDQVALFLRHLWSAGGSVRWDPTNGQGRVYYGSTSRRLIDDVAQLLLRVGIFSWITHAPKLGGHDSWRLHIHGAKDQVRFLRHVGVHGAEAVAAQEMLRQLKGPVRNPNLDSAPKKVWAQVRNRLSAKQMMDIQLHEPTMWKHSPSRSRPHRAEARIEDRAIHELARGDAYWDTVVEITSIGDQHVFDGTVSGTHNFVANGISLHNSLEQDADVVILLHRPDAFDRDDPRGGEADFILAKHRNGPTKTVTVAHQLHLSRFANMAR
Experiment: DnaB intein splicing inhibitors, dose response, biochemical, M. tuberculosis H37Rv, cell-free fluorescence (AID 449749)
Details: series mostly up to 38 µM; activity change, negative = inhibition: at the top concentration

SMILES | activity change, negative = inhibition [%]
OCCNC(=S)Nc1ccc2nsnc2c1 | 170
CCCCNC(=O)c1c(N)n(Cc2ccc3c(c2)OCO3)c2nc3ccccc3nc12 | 83.3
Cc1ccsc1C=Nc1ccc(O)cc1 | 66
C=CCn1c(N)c(C(=O)Nc2cccc(C)c2)c2nc3ccccc3nc21 | 458
CN1/C(=C/C(=O)c2nc(S(C)(=O)=O)ncc2Cl)C(C)(C)c2ccccc21 | 112
ONc1cccnc1-n1nc(C(F)(F)F)cc1C(F)(F)F | 205
CCCCCn1c(N)c(C(=O)NCc2cccs2)c2nc3ccccc3nc21 | 438
O=[N+]([O-])c1cncc([N+](=O)[O-])c1Nc1cccc(O)c1 | 106
CCOc1ccc2c(c1)-c1c(ssc1=S)C(C)(C)N2 | 32.7
